Compound activity: PubChem BioAssay, National Center for Advancing Translational Sciences (NCATS)
Compounds with a hit are over-represented: about 18% of the library has one in this group of screens.
DT40 TDP1 CPT = DT40-hTDP1 cell growth loss with CPT. chicken DT40 Tdp1-/-;hTDP1 cells + 20 nM CPT, ATP luminescence, 48 h. AID 686979. Potency, µM (titrated, usually from 46.2 µM), without a hit: top-dose activity change, negative = growth inhibition, hits mostly inhibitors. hit rate 12% among 420,000; further: potency means the concentration at half of the fitted maximal effect; nearly all actives have a fitted effect of over 55% in size
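Chicken DT40 Tdp1-/- cells stably complemented with human TDP1 were seeded at 400 cells/well in medium containing 20 nM camptothecin, exposed to pin-transferred compounds, and grown at 37 °C for at least 48 hr. Viability was read as ATP luminescence.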
TDP1 cell noCPT = qHTS for Inhibitors of human tyrosyl-DNA phosphodiesterase 1 (TDP1): qHTS in cells in absence of CPT; AID 686978, 2013; hit rate 15% among 420,000; DT40 Tdp1-/- hTDP1 cells, no CPT, ATP luminescence, 48 h; Potency, µM (doses to about 46.2 µM), inactives show at the highest dose activity change, negative = growth inhibition, usual class: inhibitors; further: potency means the concentration at half of the fitted maximal effect; nearly all actives have a fitted effect of over 55% in size
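Chicken DT40 Tdp1-/- cells complemented with human TDP1, screened without camptothecin (DMSO vehicle only), 400 cells/well. Compounds pin-transferred, cells incubated at 37 °C for at least 48 hr. Growth read as ATP-dependent luminescence (CellTiter-Glo, 30 min at RT).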
VP16 counter = inhibits Gal4-VP16 luciferase reporter, ROR gamma counter-screen; hit rate 3.5% among 310,000; Potency, µM (doses to about 53.6 µM), without a hit: at the top dose activity, negative = inhibition, hits mostly inhibitors; Drosophila S2 Gal4-VP16 UAS-luciferase, luminescence, 20 h; AID 2546;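 further: Gal4-VP16 expression switched on by copper sulfate through the metallothionein promoter; potency means the concentration at half of the fitted maximal effect; nearly all actives have a fitted effect of over 50% in size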
LDHA block = LDHA (human) enzyme inhibition; activity change, % (values are at about 110 or 230 µM); P00338; purified LDHA, NADH/diaphorase-resazurin fluorescence; stronger effect = lower value; hit rate 0.15% among 480,000; in the data active means activity change below about -30%; inconclusive means mostly about -25% to -30%;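 further: plate controls were DMSO wells for no effect and wells without enzyme for full effect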
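LDH5 2 nM; NADH 0.06 mM, pyruvate 0.2 mM; 200 mM Tris pH 7.4, EDTA, Tween-20; 5 min RT. Detection: diaphorase 0.133 mg/mL + resazurin 37 µM, fluorescence ex540/em590 at 0 and 20 min; normalized to enzyme-free and DMSO wells.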
RORg inh = ROR gamma (mouse) transcription inhibition; Drosophila S2 Gal4-RORgamma UAS-luciferase reporter, 20 h; hit rate 5.4% among 310,000; AID 2551; Potency, µM (series often up to 53.6 µM), for the others: at the highest dose activity change, negative = inhibition, actives largely listed as inhibitors; further: potency means the concentration at half of the fitted maximal effect; nearly all actives have a fitted effect of over 60% in size
Target sequence (P51450 whole entry, looked up, the tested form may be a part): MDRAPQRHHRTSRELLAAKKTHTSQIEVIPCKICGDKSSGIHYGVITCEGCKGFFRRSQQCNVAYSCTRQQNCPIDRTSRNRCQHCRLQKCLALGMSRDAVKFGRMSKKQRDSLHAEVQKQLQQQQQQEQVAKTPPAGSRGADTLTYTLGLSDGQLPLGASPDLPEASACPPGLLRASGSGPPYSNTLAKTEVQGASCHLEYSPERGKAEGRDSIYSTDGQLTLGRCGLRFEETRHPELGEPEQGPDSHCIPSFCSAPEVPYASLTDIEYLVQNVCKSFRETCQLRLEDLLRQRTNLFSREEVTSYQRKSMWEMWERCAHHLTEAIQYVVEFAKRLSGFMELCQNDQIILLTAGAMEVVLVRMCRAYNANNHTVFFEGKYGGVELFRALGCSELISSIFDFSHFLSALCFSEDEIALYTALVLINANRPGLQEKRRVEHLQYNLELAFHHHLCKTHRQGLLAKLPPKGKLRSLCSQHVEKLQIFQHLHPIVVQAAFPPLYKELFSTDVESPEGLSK
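Schneider cells (Drosophila), stable Gal4 DBD–ROR gamma + UAS-luc; 1 hr cmpd preincubation; Cu2+ induction 700 uM final; 20 hr ambient; luminescence.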
IL1B secr inh = blocks inflammasome-driven IL-1 beta release; THP-1 LPS/ATP IL-1B secretion, AlphaLISA, 16 h; stronger effect = lower value; activity change, % at 57.5 µM; hit rate 4.7% among 360,000; AID 743279; in the data active means activity change below about -50%; inconclusive means mostly about -30% to -49%
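Secreted IL-1B measured by AlphaLISA bead assay after 16 h compound exposure of THP-1 cells; compounds (final up to 57.5 uM) added 1 h before LPS (250 ng/mL) and ATP (1.25 mM) stimulation; lower signal means less secretion.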
Numbers without * were called inactive; ? = inconclusive; · = not tested or not shown. Unless noted, the call rests on the fitted dose curve; in most records, active means well fitted curve in the direction sought with a large enough effect; inconclusive means small, poorly fitted or top-dose-only effect, or another doubt; inactive means no such curve, though single readings can be large; an effect the other way counts as inactive or inconclusive. Unless noted, on the % scale 0 is the no-effect control and ±100 the full control effect.

SMILES	DT40 TDP1 CPT	TDP1 cell noCPT	VP16 counter	LDHA block	RORg inh	IL1B secr inh
Cc1ccc(O)c(NC(=O)c2ccc(Br)c(S(=O)(=O)N3CCCCC3)c2)c1	9.2µM*	5.2µM*	·	-6	·	·
CSc1cccc(NC(=O)CCc2ncc(-c3ccccc3F)o2)c1	·	·	·	-12	·	·
CN(CC(=O)NC1(C#N)CCCC1)C(c1ccccc1)c1ccccc1	·	·	·	0	·	·
c1ccc(OCCNc2ccn3nc(-c4ccccc4)cc3n2)cc1	?	?	·	-3	·	16
CCOCCCNc1oc(COc2ccc(F)cc2)nc1C#N	·	·	·	8	·	·
Cc1cccc(NC(=O)c2ccc(Cn3cc(C(F)(F)F)ccc3=O)cc2)c1	3%	-21%	-5%	-3	34%	-15
OCc1cc([C@@H](O)CNCCCCCCOCCCCc2ccccc2)ccc1O	9.4µM*	11µM*	-23%	0	?	·
Cc1nc(-c2ccc(S(=O)(=O)Nc3ccc(F)cc3C)cc2)co1	·	·	·	10	·	·
CS(=O)(=O)NC(=O)c1ccc(Cl)cc1F	·	·	·	0	·	·
Cc1cc(C)cc(NC(=O)CN2C(=O)CSc3ccc(S(=O)(=O)N(C)C)cc32)c1	21µM*	16µM*	·	-5	·	·
CCOC(=O)c1cc(NC(=O)C(C)CC)cc(C(=O)OCC)c1 (stereo unspecified)	·	·	·	0	·	·
O=S(=O)(c1ccc(SCc2cc(Cl)c3c(c2)OCCO3)nc1)N1CCOCC1	·	·	·	6	·	·
Cc1nn(-c2ccccc2)c(Cl)c1/C=N/NC(=O)OC(C)(C)C	?	16µM*	1%	-4	?	-23
Cc1cc(C)n(-c2nc(NCCN(C)C)c3c4c(sc3n2)COC(C)(C)C4)n1	?	23µM*	-19%	2	16µM*	·
COc1cccc(NC(=O)c2cccc(NC(=O)c3ccco3)c2)c1	-26%	?	·	-1	·	1
CCN(CC)C(=O)CSc1nc(O)c(Cc2ccccc2)c(=O)n1-c1ccc(C)cc1	?	13µM*	-11%	-4	17%	22
COc1cccc(NC(=O)c2nc(S(C)(=O)=O)ncc2Cl)c1	1µM*	0.65µM*	5µM*	2	4µM*	-101*
CC(C)N(Cc1ccccc1)C(=O)COC(=O)C1CCN(c2ccc(C(F)(F)F)cn2)CC1	16µM*	18µM*	·	1	·	6
Cc1ccccc1-n1c(SCC(=O)N2CCN(c3ccccc3)CC2)nnc1-c1ccncc1	16µM*	21µM*	2%	-6	-22%	4
CSc1ncc(C(=O)N2CCN(c3cccc(Cl)c3)CC2)c(C)n1	?	16µM*	·	-2	·	·
O=C(Cc1ccccc1)N/N=C/c1ccc(-c2ccc([N+](=O)[O-])cc2)o1	-15%	?	-14%	-8	-28%	19
CCOc1ccc(CCNC(=O)c2cn(-c3ccc(OC)cc3)c(=O)c3ccccc23)cc1OCC	?	?	·	-14	·	·
CC(=O)c1cccc(S(=O)(=O)N2CCC(c3nc4ccccc4[nH]3)CC2)c1	-21%	-15%	-14%	-9	?	-8
CCOC(=O)c1cnc2ccc(C(=O)OC)cc2c1Nc1cc(C)ccc1OC	·	·	·	10	·	·
COc1ccc(CNC(=O)CCCn2c(=O)c3cccn3c3ccc(F)cc32)cc1OC	18µM*	18µM*	·	-2	·	·
Cc1ccc(CN2CCN(Cc3ccco3)CC2)cc1	?	-6%	-4%	-24	-13%	7
